The record followed here is PubChem BioAssay (EPA / NIEHS).

Conditions in all cases: primary human HUVEC with PBMC; actives raise or lower the signal
Read-out in assay [1]: Monocyte Chemoattractant Protein-1 (MCP1), CCL2 (gene 6347)
The assay can be described thus: BSK_LPS_MCP1: BioMAP Diversity Plus: LPS Assay for Monocyte Chemoattractant Protein-1 (MCP1) Biomarker Activity (AID 2283081).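 As to AC50: secreted MCP-1 protein quantified by ELISA in culture supernatant.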 The method, boiled down: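 LPS-stimulated HUVEC/PBMC co-culture; chemical, 24 h; MCP-1 by ELISA; bidirectional fit vs DMSO; cytotoxicity via SRB (0.1% stain, 10% TCA fix, 560 nm) in parallel wells.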

Read-out in assay [2]: Macrophage colony-stimulating factor (MCSF), CSF1 (gene 1435)
The assay can be described thus: BSK_LPS_MCSF: BioMAP Diversity Plus: LPS Assay for Macrophage colony-stimulating factor (MCSF) Biomarker Activity (AID 2283083). The procedure, abridged: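 Compound is added to a human vascular primary co-culture of umbilical vein endothelium and blood mononuclear cells. After 24 h, M-CSF is quantified by ELISA. Signal changes are fitted in both directions against DMSO.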

Read-out in assay [3]: Tissue Factor, F3 (gene 2152)
The assay can be described thus: BSK_LPS_TissueFactor: BioMAP Diversity Plus: LPS Assay for Tissue Factor Biomarker Activity (AID 2283084). The procedure, abridged: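 In this co-culture system of umbilical vein endothelium with PBMC, stimulated with LPS, cell-surface CD142 is detected by ELISA at 24 h. Endpoint values derive from bidirectional fitting, DMSO serving as baseline.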

Read-out in assay [4]: Tumor necrosis factor (Homo sapiens) (UniProt P01375)
The assay can be described thus: BSK_LPS_TNFa: BioMAP Diversity Plus: LPS Assay for Tumour Necrosis Factor alpha (TNFa) Biomarker Activity (AID 2283085).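 As to AC50: TNFa protein level quantified by ELISA in the co-culture.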 The method, boiled down:
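TNFa was quantified by ELISA in LPS-activated co-cultures of human endothelial cells and PBMC, 24 h post-dosing. Both increases and decreases versus DMSO were fitted.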

Read-out in assay [5]: Vascular cell adhesion molecule 1 (VCAM1), VCAM1 (gene 7412)
The assay can be described thus: BSK_LPS_VCAM1: BioMAP Diversity Plus: LPS Assay for Vascular cell adhesion molecule 1 (VCAM1) Biomarker Activity (AID 2283086). The method, boiled down:
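VCAM-1 quantified by ELISA in an LPS-activated co-culture of human endothelial cells and peripheral blood mononuclear cells, read 24 h post-treatment. Fitted in both directions versus DMSO; parallel SRB staining flags overt cytotoxicity.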

Read-out in a further assay: CD38, CD38 (gene 952)
The assay can be described thus: BSK_SAg_CD38: BioMAP Diversity Plus: SAg Assay for CD38 Biomarker Activity (AID 2283087). The method, boiled down:
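CD38 quantified by ELISA (fluorescence) in a superantigen-activated endothelial cell–PBMC co-culture at 24 h post-dose. Activity fitted in both directions relative to DMSO; parallel SRB and Alamar Blue cytotoxicity read-outs.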

Read-out in the next assay: CD40, CD40 (gene 958)
The assay can be described thus: BSK_SAg_CD40: BioMAP Diversity Plus: SAg Assay for CD40 Biomarker Activity (AID 2283088). The procedure, abridged:
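Fluorescence ELISA read-out of CD40 from umbilical vein endothelium plus peripheral blood mononuclear cells, sampled 24 h after dosing. Values come from bidirectional curve fitting with DMSO as baseline.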

Read-out in a further assay: CD69, CD69 (gene 969)
The assay can be described thus: BSK_SAg_CD69: BioMAP Diversity Plus: SAg Assay for CD69 Biomarker Activity (AID 2283089).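 As to AC50: cell surface CD69 protein quantified by ELISA with fluorescence detection.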 The method, boiled down: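 HUVEC co-cultured with PBMC were dosed with chemical, and CD69 was measured by ELISA with fluorescence read-out 24 h later. Bidirectional curve fitting used DMSO as negative control and activity baseline.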

A short description of assay [6]: BSK_LPS_PGE2: BioMAP Diversity Plus: LPS Assay for Prostaglandin E2 (PGE2) Biomarker Activity (AID 2283082). The method, boiled down: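 PGE2 release measured by ELISA in an LPS-activated co-culture of human umbilical vein endothelial cells and peripheral blood mononuclear cells, read at 24 h post-dosing. DMSO served as baseline for bidirectional curve fitting.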

Read-out in assay [7]: Monocyte Chemoattractant Protein-1 (MCP1), CCL2 (gene 6347)
The assay can be described thus: BSK_SAg_MCP1: BioMAP Diversity Plus: SAg Assay for Monocyte Chemoattractant Protein-1 (MCP1) Biomarker Activity (AID 2283090). The method, boiled down:
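Values derive from bidirectional fitting of ELISA-measured MCP1 against DMSO controls. Readings were taken 24 h after dosing human vascular endothelial cells co-cultured with peripheral blood mononuclear cells under superantigen stimulation.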

SMILES strings stand for the structures. Where “and” joins values, the source holds several entries; their conditions need not be identical. Equal values may be shown once. The source holds several records for some structures; these can differ, active in one and inactive in another. Calls of active or inactive are those of the source. The calls were made as follows: active = hit-call score of the fitted dose curve at least 0.9, where 1 is the maximum; inactive = score below 0.9.

Tumor necrosis factor (Homo sapiens), sequence (P01375 whole entry, looked up): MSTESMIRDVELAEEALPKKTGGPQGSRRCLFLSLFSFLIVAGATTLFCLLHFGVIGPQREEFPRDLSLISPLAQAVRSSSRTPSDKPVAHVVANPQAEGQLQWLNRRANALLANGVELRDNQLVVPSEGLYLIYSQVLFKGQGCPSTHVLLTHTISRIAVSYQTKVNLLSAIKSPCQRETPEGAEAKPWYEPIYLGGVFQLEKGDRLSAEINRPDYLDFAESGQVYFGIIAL

A word on the AC50: it is the concentration giving half of the maximal activity seen. For the compound `O=C(O)C[C@H](O)C[C@H](O)/C=C/c1c(C2CC2)nc2ccccc2c1-c1ccc(F)cc1`, the outcome in [1] was “inactive”; in assay [2], “inactive”; in assay [3], “inactive”; in [5] it was “inactive”; with CD38, CD38 (gene 952), “inactive”. Moreover, the AC50 in [4] was 3.17 µM (active); with CD40, CD40 (gene 958) it was 0.216 µM (active); with CD69, CD69 (gene 969), 0.109 µM (active).
On to `CCCCCCCCC=O`, for which the outcome is “inactive” in [1]; “inactive” in assay [6]; “inactive” in [3]; “inactive” in [4]; “inactive” in assay [5]; “inactive” with CD38, CD38 (gene 952). Besides, the outcome with CD40, CD40 (gene 958) is “inactive”; with CD69, CD69 (gene 969), “inactive”.
In the case of `Cc1ccc(O)c(C(C)(C)C)c1`, the AC50 in assay [1] is 33 µM (active); in assay [3] it was 30.4 µM (active); in [4] it was 34.8 µM (active); in [5] it was 36.8 µM (active); with CD38, CD38 (gene 952), 37 µM (active); with CD40, CD40 (gene 958), 35.5 µM (active). The AC50 with CD69, CD69 (gene 969) is 30.9 µM (active). For the same compound, the outcome in [6] was inactive.
As for `Cc1ccc(Nc2ccc(O)c3c2C(=O)c2ccccc2C3=O)cc1`, the outcome in assay [1] was “inactive”; in assay [3], “inactive”; in assay [5] it was “inactive”; with CD38, CD38 (gene 952) it was “inactive”; with CD40, CD40 (gene 958) it was “inactive”; in the assay with CD69, CD69 (gene 969), “inactive”. For the same compound, the AC50 in assay [6] is 1.06 µM (active); in [4] it was 0.435 µM (active).
`C=CCOC(=O)CCC1CCCCC1`: the outcome is “inactive” in assay [1]; “inactive” in assay [3]; “inactive” in [4]; “inactive” in [5]; “inactive” with CD38, CD38 (gene 952); “inactive” with CD40, CD40 (gene 958). Moreover, the outcome in the assay with CD69, CD69 (gene 969) was inactive. Further, the AC50 in assay [3] is 1.01 µM (active).
On to `OC1OC[C@@H](O)[C@H](O)[C@H]1O` (stereo not given in full), for which the outcome in assay [1] was “inactive”; in assay [6], “inactive”; in assay [3] it was “inactive”; in assay [4], “inactive”; in [5] it was “inactive”; in the assay with CD38, CD38 (gene 952), “inactive”. Besides, the outcome is “inactive” in the assay with CD40, CD40 (gene 958) and “inactive” with CD69, CD69 (gene 969).
With `CC(C)Oc1ccccc1O`, the outcome in assay [1] was “inactive”; in [2], “inactive”; in assay [3], “inactive”; in [4], “inactive”; in assay [5] it was “inactive”; with CD38, CD38 (gene 952), “inactive”. In addition, the outcome in the assay with CD40, CD40 (gene 958) was “inactive”; with CD69, CD69 (gene 969) it was “inactive”; in assay [7], “inactive”.
As to `CC(C)c1ccc(C(C)C)cc1`, the outcome in [1] is “inactive”; in assay [6], “inactive”; in assay [3] it was “inactive”; in assay [4], “inactive”; in assay [5], “inactive”; in the assay with CD38, CD38 (gene 952), “inactive”. The outcome was “inactive” with CD40, CD40 (gene 958); “inactive” with CD69, CD69 (gene 969); “inactive” in assay [7].
With `C=C[Si](OCC)(OCC)OCC`, the outcome in assay [1] was “inactive”; in assay [2], “inactive”; in assay [3] it was “inactive”; in assay [4] it was “inactive”; in [5], “inactive”; with CD38, CD38 (gene 952), “inactive”. Also, the outcome with CD40, CD40 (gene 958) is “inactive”; with CD69, CD69 (gene 969), “inactive”; in [7], “inactive”.
As for `CC(C)(COC(=O)c1ccccc1)COC(=O)c1ccccc1`, the outcome in assay [1] is “inactive”; in assay [6] it was “inactive”; in assay [3], “inactive”; in assay [4], “inactive”; with CD38, CD38 (gene 952) it was “inactive”. The AC50 was 30.9 µM (active) in assay [2]; 26.2 µM (active) in assay [5]; 32.3 µM (active) with CD40, CD40 (gene 958); 31.7 µM (active) with CD69, CD69 (gene 969).
Turning to `C[C@H]1C[C@@H]2[C@H]([C@@H](O)C[C@@]3(C)[C@H]2CC[C@]3(O)C(=O)CO)[C@@]2(C)C=CC(=O)C=C12`, the outcome was “inactive” in assay [1]; “inactive” in assay [3]; “inactive” in [5]; “inactive” with CD38, CD38 (gene 952); “inactive” in the assay with CD40, CD40 (gene 958); “inactive” in the assay with CD69, CD69 (gene 969). Besides, the AC50 in [3] was 6.44 µM (active); in assay [4] it was 4.93 µM (active) and 3.97 µM (active).
Take `OC[C@H]1O[C@H](O[C@]2(CCl)O[C@H](CCl)[C@@H](O)[C@@H]2O)[C@H](O)[C@@H](O)[C@H]1Cl`: the outcome in assay [1] is “inactive”; in [2], “inactive”; in [3], “inactive”; in [4] it was “inactive”; in assay [5], “inactive”; with CD38, CD38 (gene 952), “inactive”. Also, the outcome was “inactive” with CD40, CD40 (gene 958) and “inactive” with CD69, CD69 (gene 969).
